KB-3-1 cytotox = KB-3-1 parental cell cytotoxicity; KB-3-1 viability, CellTiter-Glo ATP luminescence, 72 h; Potency, µM (highest dose often 46.1 µM), actives largely listed as cytotoxic; 400,000 compounds, 1.4% hits; also: % is scaled to controls: 0 for no effect and ±100 for the full control effect; nearly all actives have a fitted effect of over 60% in size
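Viability of parental KB-3-1 cells, measured by CellTiter-Glo luminescence, followed a 72 h incubation at 37 °C with pinned compounds in phenol-red-free DMEM containing 10% FBS.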
MCF10A rerep = DNA re-replication induction in MCF 10a cells; MCF 10A DNA re-replication, Hoechst nuclear intensity, 48 h; Potency, µM (top dose mostly 46.1 µM), for the others: at the highest dose activity, positive = re-replication, actives largely listed as activators; 350,000 compounds, 2.9% hits; also: % of control where 0% means no effect; nearly all actives have a fitted effect of over 50% in size
SW480 rereplic = inducers of DNA re-replication in SW480 colon cancer cells; Potency, µM (series often up to 46.1 µM), for the others: at the highest dose re-replication activation, actives largely listed as activators; AID 624297; SW480 DNA re-replication, Hoechst DNA content imaging, 48 h; 340,000 compounds, 1.8% hits; also: % of control where 0% means no effect; nearly all actives have a fitted effect of over 55% in size
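Readout is total intensity of Hoechst-stained nuclei, excited at 405 nm and collected at 500-530 nm. Compound treatment lasted 48 hr at 37 C in 5% CO2 before staining.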
RGS4 inh = inhibitors of human regulator of G protein signaling 4 | Potency, µM (doses to about 114 µM), for inactives: top-dose activity change, negative = inhibition, usual class: inhibitors | Transcreener GDP fluorescence polarization, RGS4-accelerated GTP hydrolysis | 390,000 compounds, 0.039% hits | AID 504845 | P49798; also: % is scaled to controls: 0 for no effect and ±100 for the full control effect; nearly all actives have a fitted effect of over 75% in size
Target sequence (P49798 whole entry, looked up): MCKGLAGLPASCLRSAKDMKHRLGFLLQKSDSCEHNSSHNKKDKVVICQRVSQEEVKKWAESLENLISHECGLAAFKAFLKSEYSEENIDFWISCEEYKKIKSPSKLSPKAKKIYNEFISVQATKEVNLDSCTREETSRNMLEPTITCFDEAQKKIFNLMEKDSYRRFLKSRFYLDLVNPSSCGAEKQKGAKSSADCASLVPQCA
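MLSMR compounds (23 nl, pin-transferred) preincubated 10 min at room temperature with a 500nM (2x) first reagent, then RGS4 at 900nM (2x) plus Transcreener GDP mix added; fluorescence polarization (620/688 nm) read before and after 90 min at 30 °C.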
KB-V1 cytotox = KB-V1 MDR subline cytotoxicity; 400,000 compounds, 3.4% hits; AID 1347076; KB-V1 MDR cells viability, CellTiter-Glo, 72 h; Potency, µM (series often up to 46.1 µM), most hits filed as cytotoxic; also: % is scaled to controls: 0 for no effect and ±100 for the full control effect; nearly all actives have a fitted effect of over 60% in size
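Following 72 h at 37 degrees C with compound, KB-V1 cell viability was read by CellTiter-Glo luminescence, medium being phenol-red-free DMEM plus 10% FBS; concentration-response parameters came from normalized, curve-fitted qHTS data.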
PTAP TSG101 blk = blocks PTAP/TSG101 interaction to inhibit HIV-1 budding. Q99816. Fluorescence polarization, FITC-PTAP peptide / Tsg101 binding. Potency, µM (titrated, usually from 115 µM), for inactives: at the highest dose activity change, negative = inhibition, hits mostly inhibitors. 340,000 tested, under 10 active. AID 493005; active = well fitted inhibition curve with a large enough effect in the main read-out, with a control signal flat, not every such curve was filed as active; inconclusive = small, poorly fitted or top-dose-only effect, or effect the other way, or a change in a side signal; inactive = no such curve, though single readings can be large or run the other way; also: % of control where 0% means no effect
Target sequence (Q99816 whole entry, looked up): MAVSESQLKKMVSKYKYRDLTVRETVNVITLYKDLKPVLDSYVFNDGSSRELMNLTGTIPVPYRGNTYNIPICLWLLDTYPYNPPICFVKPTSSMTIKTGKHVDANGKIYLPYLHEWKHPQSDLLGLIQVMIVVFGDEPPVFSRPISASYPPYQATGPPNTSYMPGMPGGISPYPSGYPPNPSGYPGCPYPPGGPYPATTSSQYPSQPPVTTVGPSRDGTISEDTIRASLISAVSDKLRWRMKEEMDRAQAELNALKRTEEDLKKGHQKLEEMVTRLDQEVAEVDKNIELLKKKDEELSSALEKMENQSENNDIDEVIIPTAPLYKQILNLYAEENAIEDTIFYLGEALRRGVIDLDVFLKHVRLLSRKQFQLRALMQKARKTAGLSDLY
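Tsg101 binding domain (10 uM final) was mixed with compound and a FITC-labeled PTAP peptide (50 nM final) in HEPES pH 7.5 buffer with NaCl, Tween 20, EDTA and TCEP; fluorescence polarization was read after 20 min at r.t.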
* marks the source's active call; other numbers are inactive results; i = inactive; ? = inconclusive; . = no result given; [ ] = another dose, or the depositor's remark. Rows were chosen to be rich in hits. Some 6.6% of all compounds tested hit in one or more screens of this group. Unless noted, calls follow the shape of the dose curve; as a rule, active = well fitted curve in the direction sought with a large enough effect; inconclusive = small, poorly fitted or top-dose-only effect, or another doubt; inactive = no such curve, though single readings can be large; an effect the other way counts as inactive or inconclusive. Potency is read from the fitted curve at half-maximal effect.

SMILES | KB-3-1 cytotox | MCF10A rerep | SW480 rereplic | RGS4 inh | KB-V1 cytotox | PTAP TSG101 blk
COc1ccccc1NC(=O)CSc1nc2ccccc2c2nc(-c3ccccc3)nn12 | i | . | . | 6% | i | .
O=C(NCc1ccncc1)C(=O)NCC(c1ccco1)N1CCN(c2ccccc2)CC1 (stereo unspecified) | i | 10% | -10% | -28%[11.4 µM] | ? | -4%
COc1ccccc1CNC(=O)c1cccn1-c1nnc(N2CCCC2)s1 | i | . | . | 1% | i | .
CCOc1ccc(N2C(=O)CC(N)C2=O)cc1 (stereo unspecified) | i | 18µM* | ? | -10% | ? | -1%
COc1ccc(C(=O)NC(CO)c2nnc(SCc3ccc(Cl)c(Cl)c3)n2C)cc1 (stereo unspecified) | i | -19% | 7% | 8% | i | -3%
COc1ccc(-c2nnc3n(CCc4ccccc4)c(=O)c4ccccc4n23)c(OC)c1 | i | 21µM* | 17% | -5% | ? | -2%
O=C(CN1C(=O)COc2ccccc21)N(Cc1ccc2c(c1)OCO2)CC1CCCO1 (stereo unspecified) | i | ? | -4% | 22% | 4.1µM* | -7%
Nc1c(C(=O)Nc2ccccc2F)sc2nc3c(cc12)CCCCCC3 | 13µM* | . | . | -21% | 6.5µM* | .
CCOC(=O)c1ccc(N2C(=O)c3n[nH]c(C)c3C2c2ccc(OC)cc2)cc1 (stereo unspecified) | i | ? | -13% | -17% | 5.2µM* | -6%
CN(C)C1=NCCN1CCCC1CCCCC1 | i | ? | 23µM* | -17% | i | -1%
CN(Cc1ccccc1)Cc1nc2c(c(=O)n(C)c(=O)n2C)n1Cc1ccc(F)cc1 | i | 10% | 4% | 6% | 9.2µM* | -8%
Cc1nc(C)c(C(=O)Nc2ccc(Oc3ccccc3)cc2)o1 | i | 4% | 0% | -24% | i | -7%
O=c1cc(Nc2ccc3c(c2)OCCO3)[nH]c(=O)n1C1CCCCC1 | ? | ? | 12µM* | -10% | i | -6%
O=C(O)COc1ccccc1/C=C1\SC(=O)N(Cc2ccc(F)cc2)C1=O | i | 4.6µM* | -8% | -33% | i | -2%
COC(=O)c1cccc(NC(=O)c2cc3sccc3n2C)c1 | i | -8% | -2% | 16% | 9.2µM* | .
Cc1cccc(CNC(=O)c2ccc(N3Cc4ccccc4Oc4ncccc43)s2)c1 | i | . | . | -13% | i | .
Cc1nc(Oc2ccccc2)c2ccccc2n1 | i | 3% | -1% | -43% | i | 0%
CC(=O)Nc1cc(OC(C)=O)c2nonc2c1OC(C)=O | ? | ? | 2.9µM* | -53% | i | -5%
O=c1cc(CSc2nc(NCc3ccccc3)c3ccccc3n2)nc2ccc(Cl)cn12 | i | 1% | -1% | -9% | 2.3µM* | 0%
Nc1nc(NCc2ccc(Cl)c(Cl)c2)c2[nH]cnc2n1 | i | . | . | ? | i | .
CCOC(=O)c1ccc2c(c1)N(Cc1ccc(F)cc1Cl)C(=O)c1ccccc1S2 | . | . | . | 2% | . | .
Cc1ccc(CNC(=O)C2(NC(=O)Nc3ccc(C)cc3)CCCCC2)cc1 | i | -3% | 16µM* | -10% | ? | -5%
CCCCCCN1Cc2ccccc2C1 | i | 1% | -1% | -15% | i | 0%
CC(C)(C)n1nnnc1C(c1cccc(C(F)(F)F)c1)N1CCC(O)CC1 (stereo unspecified) | 0.0046µM* | 11% | -15% | -2% | i | 1%
COc1ccc(C(CCNCc2ccc(OC)c(OC)c2)c2ccc(F)cc2)cc1 (stereo unspecified) | i | 5% | ? | 0% | i | -2%
SMILES | KB-3-1 cytotox | MCF10A rerep | SW480 rereplic | RGS4 inh | KB-V1 cytotox | PTAP TSG101 blk
COc1ccc(CCNC(=O)c2cc3c(=O)n4ccccc4nc3n(CCN3CCOCC3)c2=N)cc1 | i | 21µM* | 23µM* | -1%[11.4 µM] | i | 0%
Cc1ccc(CN2CCN(CCCn3cnc4c(OCc5ccccc5)ncnc43)CC2)cc1 | i | -8% | ? | -12% | i | 0%
COc1cc(C(=S)N2CCOCC2)ccc1OC(=O)c1ccccc1C | i | 6% | 18µM* | 31% | i | -4%
COc1cc(CN2CCN(S(=O)(=O)c3ccc(NC(C)=O)cc3)CC2)cc(OC)c1O | i | -5% | -5% | 14% | i | 5%
CC1CCN(S(=O)(=O)c2ccc(C(=O)Nc3nnc(-c4ccncc4)o3)cc2)CC1 | ? | ? | 16µM* | -5% | ? | -4%
COc1ccc(N2CCN(CC(=O)Nc3sccc3C#N)CC2)cc1 | i | ? | 9% | -10% | 16µM* | 0%
O=Cc1ccc2[nH]ccc2c1 | i | . | . | . | i | .
Cc1cc2c(cc1C)C(c1ccccc1F)CC(=O)N2 (stereo unspecified) | 5.8µM* | 24% | ? | 25% | ? | 0%
COCCCNC(=O)c1c(N)n(/N=C/c2cccs2)c2nc3ccccc3nc12 | i | ? | 7.3µM* | 2% | i | 0%
Cc1nc2ccccn2c1C(=O)N/N=C/c1ccc2c(c1)OCO2 | ? | ? | ? | 4% | 18µM* | 0%
